Compounds with a hit are over-represented: about 2.4% of the library has one in this group of screens.
D2 PAM-1 – positive allosteric modulators of human D2 dopamine receptor. DiscoveRx D2 beta-arrestin cells, luminescence, 90 min; 100% = 57 uM dopamine signal. potentiation, % (concentration not given with the values). P14416. 360,000 compounds, 0.23% hits; in the data active = potentiation above about 50%
Target sequence (P14416 whole entry, looked up): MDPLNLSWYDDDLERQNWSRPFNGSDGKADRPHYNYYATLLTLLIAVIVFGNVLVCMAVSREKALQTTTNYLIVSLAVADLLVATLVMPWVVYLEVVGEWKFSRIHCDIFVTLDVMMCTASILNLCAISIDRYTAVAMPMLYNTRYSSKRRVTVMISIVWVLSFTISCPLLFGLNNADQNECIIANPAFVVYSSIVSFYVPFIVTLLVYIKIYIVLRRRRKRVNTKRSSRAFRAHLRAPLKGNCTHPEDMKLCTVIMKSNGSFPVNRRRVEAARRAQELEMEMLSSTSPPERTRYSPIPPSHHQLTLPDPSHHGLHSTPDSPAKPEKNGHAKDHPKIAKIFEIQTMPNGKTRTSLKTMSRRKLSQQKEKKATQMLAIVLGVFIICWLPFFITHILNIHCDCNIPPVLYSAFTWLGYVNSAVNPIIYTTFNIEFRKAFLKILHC
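PathHunter D2 cells, attached overnight at 37 deg C, received compound in DMSO plus dopamine at EC20 (50 nM final) for 90 min at 37 deg C. Beta-arrestin recruitment was read as luminescence after 1 h with detection reagent at ambient temperature.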
D2 PAM-2 – D2 dopamine receptor (human) potentiation; P14416; HEK293 T-REx D2, calcium flux, EC20 dopamine potentiation; potentiation, % at 10 µM; 340,000 compounds, 0.34% hits;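 active = potentiation over 3 SD above the plate norm, cut at about 30% in these data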
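Tetracycline-induced HEK293 T-REx cells force-coupled to calcium signalling expressed D2; compounds were pin-added after a 10 s baseline, read kinetically 180 s, then an EC20 dopamine challenge followed with a further 180 s calcium read.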
D2 ag-1 – D2 dopamine receptor (human) agonism; HEK293 T-REx D2 cells, calcium flux agonist mode; activation, % at 2 µM; AID 485358; 340,000 compounds, 0.53% hits;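 active = activation over 3 SD above normal in the single-dose calcium agonist read, cut at about 30% in these data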
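HEK293 Trex D2 cells, tetracycline-induced, o/n 30 C 5% CO2; no-wash Ca dye, RT 30–90 min; 10-cycle baseline, 23 nl cpd added, kinetic Ca read 180 s; agonist hits = positive Ca response.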
D2 ag-2 – activates the human D2 dopamine receptor; P14416; DiscoveRx PathHunter D2 beta-arrestin, luminescence, 90 min; 100% = 57 uM dopamine signal; activation, % (no concentration beside the values); 360,000 compounds, 0.084% hits; AID 624465; in the data active = activation above about 40%
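Agonist mode: compounds alone added to overnight-plated D2 PathHunter cells for 90 min at 37 C, with 57 uM final dopamine (EC100) defining full response. Beta-arrestin recruitment detected by chemiluminescent reagent, read after 1 h at ambient temperature.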
D2 antagonist – D2 dopamine receptor (human) antagonism. P14416. HEK293 TREx D2 cells, calcium flux, dopamine EC80. inhibition, % at 10 µM. 340,000 compounds, 2% hits; in the data active = inhibition above about 30%; inactive = below that, where a call was filed
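In this primary screen, negative modulation is detected by tracking calcium flux after an EC80 dopamine challenge in inducible HEK293 T-REx D2 cells preexposed to test compound for 180 s.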
Of the large screens only hits and unclear results are named; the others gave an inactive call.

O=S(=O)(Nn1cnnc1)c1ccccc1Cl	D2 antagonist 30.4
Cn1c(=O)n(CCCOc2ccc(Br)cc2)c2ccccc21	D2 antagonist 32
CCCCCn1cc2c(c1-c1ccc(Br)cc1)c(=O)n(C)c(=O)n2C	none (no result: D2 PAM-1, D2 ag-2, D2 antagonist)
Cc1c(C(=O)N2CC3(CC(c4cccc(NC(=O)[C@H]5CCC(=O)N5)c4)=NO3)C[C@@H]2C(N)=O)cc([N+](=O)[O-])cc1[N+](=O)[O-] (stereo partly drawn)	D2 PAM-1 74
CN(C)CC/C=C1\c2cc(F)ccc2CSc2ccccc21	D2 antagonist 36.8
Cc1ccc(NC2=C(NC(=O)c3ccccc3)C(=O)c3ccccc3C2=O)cc1Cl	D2 PAM-1 65
CCN(CC)CCNC(=O)C1CCN(C(=O)c2cnn(-c3ccccc3)c2-n2cccc2)CC1	none (no result: D2 PAM-1, D2 ag-2, D2 antagonist)
COc1ccc2c(c1)[nH]c1c(=O)n(/N=C/C3C(C)C=C(C)CC3C)c(=O)[nH]c12 (stereo not drawn)	none (no result: D2 PAM-2)
CCc1nnc(NC(=O)CCC(=O)NCCc2ccc(OC)c(OC)c2)s1	none
COc1ccc(NC(=O)Cn2nnc(-c3nc(-c4ccncc4)no3)c2N)cc1OC	none (no result: D2 PAM-1, D2 ag-2, D2 antagonist)
CCOc1ccccc1CNC(=O)CC(C)n1ccc(C)n1 (stereo not drawn)	none (no result: D2 PAM-1, D2 ag-2, D2 antagonist)
COc1ccc(N2CCN(C(=O)CSc3nc(-c4ccc(C(C)C)cc4)no3)CC2)cc1	none (no result: D2 PAM-1, D2 ag-2, D2 antagonist)
Cc1ccc(C)c(NC(=O)CCN2CCc3ccccc3C2)c1	D2 antagonist 31
Cc1cccc(S(=O)(=O)c2c(N)n(Cc3ccco3)c3nc4ccccc4nc23)c1	D2 PAM-2 45
C=CCNc1nnc(SCC(=O)N2CCC(C(N)=O)CC2)s1	none
O=C(Nc1ccc(Cl)cc1)C(NS(=O)(=O)c1cccs1)c1ccccc1 (stereo not drawn)	none (no result: D2 PAM-1, D2 ag-2, D2 antagonist)
O=c1[nH]c(/C=C/c2cccc3ccccc23)nc2ccccc12	none
O=C(Cn1nc(Cc2cccnc2)c2ccccc2c1=O)Nc1ccccc1F	none
Cc1nc2ccccc2c(=O)n1/N=C/c1ccccc1O	none
CC1CC(C)(C)NC(=S)N1CCC(=O)NCCc1ccc(Cl)cc1 (stereo not drawn)	D2 antagonist 35
CCCOc1ccc(CC2C(=O)Nc3ccc(Br)cc32)cc1 (stereo not drawn)	none (no result: D2 PAM-1, D2 ag-2, D2 antagonist)
COc1ccc(CNC(=O)Nc2cc(C)cc(C)c2)cc1	none
COCCn1c(=O)[nH]c2cc(C(=O)NCCN3CCN(c4ccccc4F)CC3)ccc2c1=O	D2 ag-1 83.0, D2 ag-2 inconclusive, D2 antagonist 96.4
O=[N+]([O-])c1cc(-c2ccc(/C=N/c3nc4ccccn4c3-c3ccco3)o2)ccc1Cl	D2 PAM-1 70
O=C1c2cccc3c(O)ccc(c23)C(=O)N1Cc1ccco1	D2 ag-1 61.1
CC(Cc1ccccc1)C(=O)NCc1ccncc1 (stereo not drawn)	none
Cc1[nH]c(=S)[nH]c(=O)c1Cc1ccc(OCC(C)C)cc1	D2 antagonist 31
CCOc1cccc2sc(N(CCN(C)C)C(=O)/C=C/c3cccs3)nc12	D2 antagonist 66
O=C(c1cncc(Br)c1)N1CCN(S(=O)(=O)c2ccccc2C(F)(F)F)CC1	D2 antagonist 40
Cc1ccc(Cl)cc1N1CCN(CC(O)COCc2ccco2)CC1 (stereo not drawn)	D2 antagonist 97.4
O=C(NC1CCc2ccccc21)c1cc(COc2ccc(F)cc2F)on1 (stereo not drawn)	none
COc1cc(NC(=O)N2c3ccccc3Sc3ccccc32)c(C(=O)O)cc1OC	D2 ag-2 50
CNC(=S)NC1CC2CCCC(C1)N2Cc1ccc(C)cc1 (stereo not drawn)	D2 antagonist 81
Cc1onc(C(=O)N2CCN(c3ccccc3F)CC2)c1-c1ccccc1Cl	D2 PAM-2 34
CCc1ccccc1Nc1ncnc2c1cnn2-c1ccc(Cl)cc1	none (no result: D2 PAM-1, D2 ag-2, D2 antagonist)
O=C(O)CC1(CC(=O)N2CCOCC2)CCCC1	D2 PAM-2 36
CCN(CC)c1ccc(/C=C/C(=O)C2C(=O)C=C(C)OC2=O)cc1 (stereo not drawn)	D2 ag-1 82.8, D2 antagonist 50.3 (no result: D2 PAM-2)

Screening results deposited in PubChem by National Center for Advancing Translational Sciences (NCATS).
